Test results from PubChem BioAssay (EPA / NIEHS).
Values joined by “and” are separate entries in the source; they are usually repeats but may differ in a detail not shown here. Identical values can stand only once. Records with an inconclusive call do not appear. Some compounds were tested as several samples or in several runs, with calls that do not always agree. Active and inactive are the calls of the source. The calls were made as follows, unless noted: active = hit-call score of the fitted dose curve at least 0.9, where 1 is the maximum; inconclusive = response in the unintended direction; inactive = score below 0.9.

biological target: human Peroxisome Proliferator-activated Receptor delta (PPARd), PPARD (gene 5467) (UniProt Q03181); assay: ATG_PPARd_TRANS: Attagene TRANS-FACTORIAL HepG2 Assay for human Peroxisome Proliferator-activated Receptor delta (PPARd) (AID 2283002); conditions: not given
In short: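 Transient HepG2 transfection (multiple GAL4-UAS RTUs, chimeric receptor-Gal4); 24 h dosing; total RNA → oligo(dT) RT → PCR → 6-FAM primer extension → HpaI cut → CE. Positive direction vs DMSO.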

Chain of human Peroxisome Proliferator-activated Receptor delta (PPARd), PPARD (gene 5467) (Q03181 whole entry, looked up, the tested form may be a part): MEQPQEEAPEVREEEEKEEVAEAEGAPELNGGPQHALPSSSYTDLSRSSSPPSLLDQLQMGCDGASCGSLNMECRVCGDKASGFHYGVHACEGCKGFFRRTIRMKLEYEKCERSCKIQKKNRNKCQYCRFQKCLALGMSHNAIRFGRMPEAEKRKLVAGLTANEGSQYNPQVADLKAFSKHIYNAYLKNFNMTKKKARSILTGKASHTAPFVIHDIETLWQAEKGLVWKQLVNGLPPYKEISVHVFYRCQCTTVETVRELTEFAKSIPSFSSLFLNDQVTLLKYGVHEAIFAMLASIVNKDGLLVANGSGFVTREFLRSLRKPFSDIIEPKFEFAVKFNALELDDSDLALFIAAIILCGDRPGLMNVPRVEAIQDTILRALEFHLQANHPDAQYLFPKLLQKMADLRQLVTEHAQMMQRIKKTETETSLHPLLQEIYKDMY

Compound | outcome
COC(=O)N(OC)c1ccccc1COc1ccn(-c2ccc(Cl)cc2)n1 | inactive
COc1ccc(C(c2ccc(OC)cc2)C(Cl)(Cl)Cl)cc1 | inactive
C=CC1(C)OC(=O)N(c2cc(Cl)cc(Cl)c2)C1=O (stereo not drawn) | inactive
Oc1ccccc1-c1ccccc1 | inactive
CN(C)C(=S)SSC(=S)N(C)C | inactive
COC(=O)C=C(C)OP(=O)(OC)OC | inactive
CC(C)C1(C)N=C(c2nc3ccccc3cc2C(=O)O)NC1=O (stereo not drawn) | inactive
O=C(Nc1ccccc1)Nc1ccnc(Cl)c1 | inactive
CO/C=C(/C(=O)OC)c1ccccc1Oc1cc(Oc2ccccc2C#N)ncn1 | inactive
CC1COC(Cn2cncn2)(c2ccc(Oc3ccc(Cl)cc3)cc2Cl)O1 (stereo not drawn) | inactive
CCCN(CCC)c1c([N+](=O)[O-])cc(S(N)(=O)=O)cc1[N+](=O)[O-] | inactive
Cc1ccc(-c2c(Cl)nc(C#N)n2S(=O)(=O)N(C)C)cc1 | inactive
CCCC1COC(Cn2cncn2)(c2ccc(Cl)cc2Cl)O1 (stereo not drawn) | inactive
OC(c1ccc(Cl)cc1)(c1cncnc1)c1ccccc1Cl (stereo not drawn) | inactive
CC(C)Oc1cc(-n2nc(C(C)(C)C)oc2=O)c(Cl)cc1Cl | inactive
N#CC(CCc1ccc(Cl)cc1)(Cn1cncn1)c1ccccc1 (stereo not drawn) | inactive
C#CCOS(=O)OC1CCCCC1Oc1ccc(C(C)(C)C)cc1 (stereo not drawn) | inactive
O=C(O)COc1nc(Cl)c(Cl)cc1Cl | inactive
CNC(=S)S | inactive
COc1nc(NC(C)C)nc(NC(C)C)n1 | inactive
CCCCNC(=O)OCC#CI | inactive
Fc1ccc(Oc2ccnc3cc(Cl)cc(Cl)c23)cc1 | inactive
COc1nc(C)nc(NC(=O)NS(=O)(=O)c2ccccc2CCC(F)(F)F)n1 | inactive
CCNc1nc(Cl)nc(NC(C)C)n1 | inactive
CON(C)C(=O)Nc1ccc(Cl)c(Cl)c1 | inactive
CC1=C(C(=O)Nc2ccccc2)SCCO1 | inactive

read-out: Intercellular Adhesion Molecule 1 (ICAM1), ICAM1 (gene 3383); assay: BSK_3C_ICAM1: BioMAP Diversity Plus: 3C Assay for Intercellular Adhesion Molecule 1 (ICAM1) Biomarker Activity (AID 2283003; active = hit-call score of the fitted dose curve at least 0.9, where 1 is the maximum; inactive = score below 0.9); conditions: primary human endothelial cells (HUVEC); actives raise or lower the signal
In short: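 Using DMSO as baseline, bidirectional curve fitting was applied to ICAM-1 ELISA signals from HUVEC in the 3C system, measured 24 h after compound addition.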

Compound | outcome | AC50
COC(=O)N(OC)c1ccccc1COc1ccn(-c2ccc(Cl)cc2)n1 | inactive | 
COc1ccc(C(c2ccc(OC)cc2)C(Cl)(Cl)Cl)cc1 | inactive | 
C=CC1(C)OC(=O)N(c2cc(Cl)cc(Cl)c2)C1=O (stereo not drawn) | inactive | 
Oc1ccccc1-c1ccccc1 | inactive | 
CN(C)C(=S)SSC(=S)N(C)C |  | 32.1 µM (active)
COC(=O)C=C(C)OP(=O)(OC)OC | inactive | 
CC(C)C1(C)N=C(c2nc3ccccc3cc2C(=O)O)NC1=O (stereo not drawn) | inactive | 
O=C(Nc1ccccc1)Nc1ccnc(Cl)c1 | inactive | 
CO/C=C(/C(=O)OC)c1ccccc1Oc1cc(Oc2ccccc2C#N)ncn1 | inactive | 32.6 µM (active)
CC1COC(Cn2cncn2)(c2ccc(Oc3ccc(Cl)cc3)cc2Cl)O1 (stereo not drawn) |  | 36.2 µM (active)
CCCN(CCC)c1c([N+](=O)[O-])cc(S(N)(=O)=O)cc1[N+](=O)[O-] |  | 41.3 µM (active) [middle of 4 runs]
Cc1ccc(-c2c(Cl)nc(C#N)n2S(=O)(=O)N(C)C)cc1 | inactive | 
CCCC1COC(Cn2cncn2)(c2ccc(Cl)cc2Cl)O1 (stereo not drawn) | inactive | 
OC(c1ccc(Cl)cc1)(c1cncnc1)c1ccccc1Cl (stereo not drawn) | inactive | 
CC(C)Oc1cc(-n2nc(C(C)(C)C)oc2=O)c(Cl)cc1Cl | inactive | 
N#CC(CCc1ccc(Cl)cc1)(Cn1cncn1)c1ccccc1 (stereo not drawn) | inactive | 
C#CCOS(=O)OC1CCCCC1Oc1ccc(C(C)(C)C)cc1 (stereo not drawn) | inactive | 
O=C(O)COc1nc(Cl)c(Cl)cc1Cl | inactive | 
CNC(=S)S | inactive | 
COc1nc(NC(C)C)nc(NC(C)C)n1 | inactive | 
CCCCNC(=O)OCC#CI |  | 29.8 µM (active) and 30 µM (active)
Fc1ccc(Oc2ccnc3cc(Cl)cc(Cl)c23)cc1 |  | 29.9 µM (active)
COc1nc(C)nc(NC(=O)NS(=O)(=O)c2ccccc2CCC(F)(F)F)n1 | inactive | 
CCNc1nc(Cl)nc(NC(C)C)n1 | inactive | 
CON(C)C(=O)Nc1ccc(Cl)c(Cl)c1 | inactive | 
CC1=C(C(=O)Nc2ccccc2)SCCO1 | inactive | 
